In the library only some 4.1% were active in any assay of this set; here they are far more common.
CASP6 VEID inh: caspase-6 (human) enzyme inhibition; P55212; purified caspase-6, Z-VEID-R110 cleavage fluorescence; inhibition, % at 12.5 µM; actives 0.53% (n = 350,000); AID 686996;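 active = mean inhibition across replicates at least about 35%, with every replicate also reaching that limit, limit read from the data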;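 also: 0% = median of neutral control wells and 100% = no fluorescence left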
Target sequence (P55212 24-179 limits assumed): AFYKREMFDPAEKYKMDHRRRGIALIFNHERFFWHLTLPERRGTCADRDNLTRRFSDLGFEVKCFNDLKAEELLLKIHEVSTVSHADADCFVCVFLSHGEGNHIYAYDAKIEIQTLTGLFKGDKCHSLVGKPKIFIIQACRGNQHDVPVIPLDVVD
Target sequence (P55212 194-293 limits assumed): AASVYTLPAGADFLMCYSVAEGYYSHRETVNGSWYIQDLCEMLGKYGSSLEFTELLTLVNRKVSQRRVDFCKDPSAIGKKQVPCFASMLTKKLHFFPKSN
ALR H2O2 inh: inhibitors of human sulfhydryl oxidase ALR; purified ALR, DTT oxidation, H2O2 HRP-luminol luminescence; inhibition, % (concentration not given with the values); AID 485317; P55789; actives 3.8% (n = 290,000);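 active = mean replicate inhibition above about 79%, with every replicate also reaching it, limit read from the data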
Target sequence (P55789 whole entry, looked up): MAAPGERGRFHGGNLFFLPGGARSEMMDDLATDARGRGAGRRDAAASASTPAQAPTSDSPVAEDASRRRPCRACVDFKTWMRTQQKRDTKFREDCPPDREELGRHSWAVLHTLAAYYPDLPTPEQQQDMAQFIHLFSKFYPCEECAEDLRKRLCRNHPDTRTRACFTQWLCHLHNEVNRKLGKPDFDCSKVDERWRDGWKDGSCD
CFTR F508del cor: correctors of CFTR F508del function in bronchial epithelial cells; CFBE cells, YFP halide quenching; stimulated with forskolin plus potentiator P3; % fluorescence drop versus neutral controls; activity (quench increase), % at 7.58 µM; actives 0.36% (n = 350,000);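 active = mean added fluorescence quench of at least 8% versus neutral control, with both replicates also reaching 8%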;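 also: cells transiently co-express mutant CFTR-F508del with the halide-sensitive YFP; corrector assay measuring rescue of mutant channel to the surface after 24 h compound exposure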
NSD2 HMT inh: inhibitors of human histone methyltransferase NSD2; actives 0.54% (n = 310,000); inhibition, % at 12.5 µM; NSD2 peptide methylation, AlphaScreen, 120 min; in the data active = inhibition above about 50%
PglD DTNB: inhibitors of Campylobacter jejuni PglD acetyltransferase | purified PglD enzyme, DTNB colorimetric CoA detection | inhibition, % at 12.5 µM | actives 0.098% (n = 360,000) | AID 602405; in the data active = inhibition above about 16%, passing the limit was not always enough
Env fusion inh: inhibitors of HIV Env-mediated cell fusion | inhibition, % at 12.3 µM | actives 1.1% (n = 360,000) | HeLa-JRFL Env/CEM21 cell fusion, luciferase;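 active = mean replicate inhibition score of at least 50 and every replicate individually at or above 50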;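 also: 0% = plate neutral controls and 100% = maraviroc near 300 nM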
Active calls of the source: *; [ ] = remark or other dose.

O=C(C1CCCC1)N1CC2(C1)[C@H](c1ccccc1)[C@@H](CO)N2Cc1ccccc1F was read as CASP6 VEID inh -3.4 and CFTR F508del cor -1.3.
`COCCCNC(=S)NNC(=S)Nc1cccc(Cl)c1` gave CASP6 VEID inh 0.6, ALR H2O2 inh 78.4*, CFTR F508del cor -1.0, NSD2 HMT inh 2.9, PglD DTNB 0.1 and Env fusion inh 11.1.
Screening CC(C)=C1C2CCC1C(C(=O)NCc1ccccc1)C2C(=O)O (stereo unspecified) returned ALR H2O2 inh -9.3, NSD2 HMT inh 1.0, PglD DTNB -4.4 and Env fusion inh 66.6*.
C[C@@H]1CN([C@H](C)CO)C(=O)Cc2cc(NS(=O)(=O)c3ccc(Cl)cc3)ccc2O[C@@H]1CN(C)C(=O)Nc1ccc2c(c1)OCO2 was read as CFTR F508del cor -1.0 and Env fusion inh 12.1[16.7 µM].
`Cc1cc(-c2ccccc2)nc(N/N=C/c2ccc(O)cc2O)n1` gave CASP6 VEID inh 2.4, ALR H2O2 inh 65.5, CFTR F508del cor -8.9, NSD2 HMT inh 11.6, PglD DTNB 3.2 and Env fusion inh -4.7.
For COc1ccc(-c2ccc(/C=C(\NC(=O)c3ccccc3)C(=O)N3CCOCC3)o2)cc1 the results were CASP6 VEID inh 0.1, ALR H2O2 inh 97.8*, CFTR F508del cor 0.3, NSD2 HMT inh 5.5, PglD DTNB 0.0 and Env fusion inh -7.2.
COc1cc(/C=C(\C#N)C(=O)c2ccc(O)c(O)c2)cc(I)c1O was read as CASP6 VEID inh 62.7*, ALR H2O2 inh 98.7*, CFTR F508del cor 2.3, PglD DTNB -4.5 and Env fusion inh 15.7.
Screening CCOC(=O)[C@]12CCC=C1N(Cc1ccccc1)C(=O)[C@H](CC(=O)NCC13CC4CC(CC(C4)C1)C3)C2 returned CASP6 VEID inh -0.7, CFTR F508del cor -1.1 and Env fusion inh 63.9*.
For COc1cc(/C=N/NC(=O)CSc2ccccn2)ccc1O the results were CASP6 VEID inh -2.7, ALR H2O2 inh 98.5*, CFTR F508del cor 1.8, NSD2 HMT inh -2.2 and Env fusion inh -5.9.
`Cc1noc(C)c1NC(=O)Nc1ccc2c(c1)C(=O)N([C@H](C)CO)C[C@H](C)[C@@H](CN(C)C)OCCCC[C@@H](C)O2` gave CFTR F508del cor -2.3 and Env fusion inh 5.3[16.7 µM].
Screening CCN(CC)CCCn1c2c(c(SCC(=O)Nc3nc4ccccc4s3)nc1=O)CCC2 returned CASP6 VEID inh -9.8, ALR H2O2 inh 98.7*, CFTR F508del cor -1.0, NSD2 HMT inh 32.8, PglD DTNB -6.0 and Env fusion inh -4.3.
Cc1nc2ccc(S(=O)(=O)NCC(=O)NC(C)c3ccccc3)cc2s1 (stereo unspecified) was read as ALR H2O2 inh -8.7, CFTR F508del cor -1.2, NSD2 HMT inh -3.8 and Env fusion inh 4.1.
C[C@H](CO)N1C[C@H](C)[C@@H](CN(C)Cc2ccccc2)Oc2cc(C3=CCCCC3)ccc2S1(=O)=O was read as CFTR F508del cor -1.7 and Env fusion inh 29.3[16.7 µM].
Screening N#Cc1c(F)cccc1NCc1cccnc1 returned CASP6 VEID inh -0.4, ALR H2O2 inh -9.6, CFTR F508del cor 1.0, NSD2 HMT inh -0.6, PglD DTNB -6.7 and Env fusion inh -1.4.
`C[C@@H]1CN([C@H](C)CO)S(=O)(=O)c2ccc(Br)cc2O[C@@H]1CN(C)C(=O)C1CC1` gave CASP6 VEID inh 2.9, CFTR F508del cor -2.1, PglD DTNB -0.3 and Env fusion inh 4.9[16.7 µM].
CCCNC(=O)CS(=O)(=O)Cc1nc(-c2ccccc2C)oc1C was read as CASP6 VEID inh -0.8, ALR H2O2 inh -20.4, CFTR F508del cor -0.7, PglD DTNB -2.2 and Env fusion inh 16.3.
`C[C@@H]1O[C@@H](O[C@@H]2C(=O)c3c(O)cc(O)cc3O[C@H]2c2ccc(O)c(O)c2)[C@H](O)[C@H](O)[C@H]1O` gave ALR H2O2 inh 98.9*, CFTR F508del cor 1.2, PglD DTNB 0.7 and Env fusion inh -12.6.
`C=CCC(NCc1ccccc1)c1ccc(Cl)cc1` (stereo unspecified) gave CASP6 VEID inh 53.9*, ALR H2O2 inh -8.4, NSD2 HMT inh -9.7, PglD DTNB -5.1 and Env fusion inh 22.9.
For C/C=C/C(=O)N1CC2(CC(c3cccc(NC(=O)CC)c3)=NO2)C[C@H]1C(N)=O (stereo partly specified) the results were ALR H2O2 inh -13.0, CFTR F508del cor -1.4, PglD DTNB 0.8 and Env fusion inh -18.9.
For COC(=O)C1CSC(C(=O)OC)N1C(=O)CN1CCN(c2ccccc2)CC1 (stereo unspecified) the results were CASP6 VEID inh -0.9, ALR H2O2 inh 91.2*, CFTR F508del cor -0.1, NSD2 HMT inh 2.8 and Env fusion inh -7.1.
For COc1ccc(NC2CCCN(C(=O)CCc3ccncc3)C2)cc1OC (stereo unspecified) the results were CASP6 VEID inh 0.3, ALR H2O2 inh 95.0*, CFTR F508del cor 1.6, NSD2 HMT inh 48.9, PglD DTNB 2.2 and Env fusion inh -0.4.
Screening O=C(N/N=C/c1ccc(F)c(F)c1)c1cccc(S(=O)(=O)N2CCCCC2)c1 returned CASP6 VEID inh -2.7, CFTR F508del cor -0.9, NSD2 HMT inh 1.8, PglD DTNB -0.5 and Env fusion inh 2.4.
Screening COc1cccc2sc(Nc3nnc(-c4ccccc4Cl)o3)nc12 returned CASP6 VEID inh -4.4, ALR H2O2 inh 86.3*, CFTR F508del cor 3.1, PglD DTNB 1.5 and Env fusion inh -140.2.
Screening CC(C)(C)c1ccc(Oc2ccc(N)cn2)cc1 returned CASP6 VEID inh 3.1, ALR H2O2 inh 98.1*, CFTR F508del cor -2.6, NSD2 HMT inh -2.5, PglD DTNB 0.2 and Env fusion inh 37.7.
Screening COc1ccc(OCC(=O)Nc2ccc(S(=O)(=O)Nc3cc(C)on3)cc2)cc1 returned CASP6 VEID inh 6.6, CFTR F508del cor -5.4, NSD2 HMT inh 1.7, PglD DTNB 0.0 and Env fusion inh -5.7.
Screening c1ccc(Nc2nc(-c3cccs3)cs2)nc1 returned ALR H2O2 inh 36.7, NSD2 HMT inh 1.5 and PglD DTNB -0.8.
Screening CO[C@H]1CN(C)C(=O)c2ccc(NS(=O)(=O)c3ccccc3)cc2OC[C@H](C)N(C)C[C@H]1C returned CFTR F508del cor -2.7.
Screening O=C(Nc1ccccc1)Nc1cc(OCC(F)(F)F)cc(OCC(F)(F)F)c1 returned CASP6 VEID inh -2.3, CFTR F508del cor 2.5, NSD2 HMT inh -3.5 and Env fusion inh 62.1*.
